The text below walks through data of ChEMBL document CHEMBL1157539, “Thousands of chemical starting points for antimalarial lead identification” (Nature, 2010).

Type in all cases: functional
Assay [1] has as its system Plasmodium falciparum. In words: GSK_TCMDC: Inhibition of Plasmodium falciparum 3D7 in whole red blood cells, using parasite LDH activity as an index of growth. Test compounds present at 2uM.
Assay [2] relates to Plasmodium falciparum. The experiment in a line: GSK_TCMDC: Inhibition of Plasmodium falciparum Dd2 in whole red blood cells, using parasite LDH activity as an index of growth. Test compounds present at 2uM.
The subject of assay [3] is HepG2. The experiment in a line: GSK_TCMDC: Percent inhibition of human HepG2 cell line. Test compounds present at 10uM.

`CCCOc1cc(NC(=O)Nc2ccnc3ccccc23)cc(OCCC)c1.Cl`: the Inhibition in assay [1] is recorded as 100%; in assay [2], 98%; in assay [3] it was 6%.

As for `Clc1ccc2c(NN=Cc3cccs3)ccnc2c1`, the figures for the Inhibition in assay [1], in assay [2] and in assay [3] were 100%, 96% and 0%, respectively.

Turning to `O=C(NC1CCN(CC2(c3ccccc3F)CCCC2)CC1)c1cc[nH]n1`, the Inhibition in assay [1] is given as 93%; in assay [2], 91%; in assay [3], 0%.

Turning to `O=C(C=Cc1ccc(Cl)c(Cl)c1)NCCCCCN1CCCC(CCCNC(=O)c2sc3ccccc3c2Cl)C1` (stereo not drawn), the Inhibition came out at 88% in assay [1], 32% in assay [2] and 82% in assay [3].

On to `CC(C)(C)CC(=O)Nc1ccc(Nc2cc(-c3ccncc3)cc3ncc(C(N)=O)cc23)cc1`, for which the Inhibition in assay [1] is 97%; in assay [2], 85%; in assay [3], 5%.

`CCCCN(C(=O)c1ccccc1C)c1nnc(-c2ccccc2C)s1`: the values for the Inhibition in assay [1], in assay [2] and in assay [3] were 92%, 94% and 10%, respectively.

As for `O=C(Nc1cccc(CN2CCCN(Cc3ccc(O)cc3)CC2)c1)c1ccc(Br)cc1.O=C(O)C(F)(F)F`, the results for the Inhibition in assay [1], in assay [2] and in assay [3] were 94%, 54% and 19%, respectively.

As to `COc1ccc2cc(C(=O)Nc3ccc4c(c3)CCN(C3CCC3)CC4)ccc2c1.O=C(O)C(F)(F)F`, the Inhibition in assay [1] came out at 100%; in assay [2] it was 9%; in assay [3], 34%.

As to `O=C(O)C(F)(F)F.c1cc(CNCCc2ccncc2)cc(-c2cccc(-c3nc4ccccc4[nH]3)c2)c1`, the Inhibition turned out to be 100% in assay [1], 88% in assay [2] and 21% in assay [3].

Take `CCCCCc1ccc(NC(=O)Nc2ccc(Cn3ncc(N4CCCNCC4)c(Cl)c3=O)cc2)cc1.O=C(O)C(F)(F)F`: the values for the Inhibition in assay [1], in assay [2] and in assay [3] were 87%, 23% and 15%, respectively.

Turning to `FC(F)(F)c1ccc2[nH]c(-c3ccc(-c4cccc(CNCc5ccccc5)c4)cc3)nc2c1.O=C(O)C(F)(F)F`, the Inhibition is reported as 100% in assay [1], 43% in assay [2] and 0% in assay [3].

As for `COc1cc(Nc2nccc(N3CCC(NC(=O)c4cc5ccccc5s4)C3)n2)cc(OC)c1OC` (stereo not drawn), the Inhibition turned out to be 96% in assay [1], 50% in assay [2] and 2% in assay [3].

As for `O=C(Nc1ccnc(-c2cccnc2)n1)c1cc(C(F)(F)F)cc(C(F)(F)F)c1`, the Inhibition in assay [1] is reported as 95%; in assay [2], 12%; in assay [3] it was 22%.

Regarding `CCc1ccccc1NC(=O)CN1CCN(c2ncnc3scc(-c4ccc(F)cc4)c23)CC1`, the Inhibition in assay [1] was 83%; in assay [2] it was 62%; in assay [3], 6%.

Regarding `Fc1cccc(COc2ccc(Nc3ncnc4sc(C#CC5CCCCN5)cc34)cc2Cl)c1.O=C(O)C(F)(F)F` (stereo not drawn), the Inhibition in assay [1] was 100%; in assay [2], 100%; in assay [3] it was 30%.

In the case of `Cn1nc(-c2ccc(CNC3CCc4ccccc43)cc2)c2cnc(NCCN3CCCC3)nc21` (stereo not drawn), the Inhibition in assay [1] is on record as 99%; in assay [2], 17%; in assay [3], 21%.

Turning to `CO/C(=C\C=C\c1cc2cc(Cl)ccc2[nH]1)C(=O)NCCCN1CCN(c2cc(Cl)ccc2OC)CC1`, the Inhibition is reported as 97% in assay [1], 21% in assay [2] and 41% in assay [3].

In the case of `Cn1nc(-c2ccc(CN[C@@H]3CCc4ccc(O)cc43)cc2)c2cnc(NC3CCCC3)nc21`, the results for the Inhibition in assay [1], in assay [2] and in assay [3] were 97%, 8% and 12%, respectively.

Take `CCCNCc1ccc(-c2ccc(CN(CCOC)C(=O)CCCOCc3ccccc3)cc2)nc1.O=C(O)C(F)(F)F`: the figures for the Inhibition in assay [1], in assay [2] and in assay [3] were 93%, 13% and 0%, respectively.

`CCOC(=O)c1[nH]c2ccc(F)cc2c1NC(=O)CN1CCN(c2cccc(C(F)(F)F)c2)CC1`: the Inhibition in assay [1] turned out to be 96%; in assay [2] it was 90%; in assay [3] it was 12%.

Take `Clc1ccc(-c2cc(-c3csc(NCCN4CCOCC4)n3)on2)c(Cl)c1`: the Inhibition was 97% in assay [1], 86% in assay [2] and 39% in assay [3].

As to `COC(=O)CCn1c(C2CCN(CC3CCC(NC(=O)/C=C/c4ccc(Cl)c(Cl)c4)CC3)CC2)nc2ccccc21` (stereo not drawn), the Inhibition in assay [1] was determined as 94%; in assay [2], 10%; in assay [3], 14%.

Take `O=C(C1CC1)N1c2ccccc2CCc2ccccc21`: the figures for the Inhibition in assay [1], in assay [2] and in assay [3] were 98%, 57% and 40%, respectively.

As to `O=C(NC1CC1)c1ccc2cc(C(=O)N3Cc4ccccc4C(c4ccccc4)C3)ccc2c1` (stereo not drawn), the Inhibition in assay [1] turned out to be 97%; in assay [2] it was 64%; in assay [3], 0%.

For the compound `O=C(Nc1ccc(Cl)cc1)Nc1ccc2c(c1)N1CCN=C1S2`, the Inhibition was found to be 99% in assay [1], 100% in assay [2] and 15% in assay [3].

Consider `CCOC(=O)c1ccc(NC(=O)NCCCC2CCCN(CCCCCNC(=O)/C=C/c3ccc(Cl)c(Cl)c3)C2)cc1` (stereo not drawn), for which the Inhibition amounted to 96% in assay [1], 30% in assay [2] and 14% in assay [3].

For the compound `CCCCCCCCCc1c(C)[nH]c2ccccc2c1=O`, the Inhibition in assay [1] amounted to 97%; in assay [2], 96%; in assay [3], 0%.

With `C=C(C)CSc1nc2c(c(=O)n1Cc1ccco1)C1(CCCCC1)Cc1ccccc1-2`, the Inhibition in assay [1] worked out at 97%; in assay [2], 68%; in assay [3], 2%.

`CS(=O)(=O)c1ccc(-c2cnc(N)c(-c3cccc(CO)c3)c2)cc1`: the Inhibition was 98% in assay [1], 51% in assay [2] and 0% in assay [3].

For the compound `O=C(Cc1ccccc1)NC1(c2ccccc2)CCN(CCc2c[nH]c3ccc(F)cc23)CC1`, the Inhibition in assay [1] came out at 87%; in assay [2] it was 62%; in assay [3] it was 29%.

Regarding `Br.COc1ccc(OCCCCON2C(=N)N=C(N)NC2(C)C)cc1`, the figures for the Inhibition in assay [1], in assay [2] and in assay [3] were 92%, 95% and 54%, respectively.
